# Assay outcomes as filed in PubChem.
# An excerpt weighted towards active compounds, which were near 1.7% of everything screened.
# SARS 3CLpro inh: SARS-CoV 3CLpro protease inhibition; P0C6X7; recombinant SARS-CoV 3CLpro, quenched FRET peptide cleavage; inhibition, % at 6 µM; actives 0.14% (n = 290,000); AID 1706; in the data active = inhibition above about 12%
# CCHF vOTU inh: CCHFV vOTU protease inhibition; Pep-AMC fluorescence; inhibition, % at 11.5 µM; actives 0.55% (n = 370,000); in the data active = inhibition above about 30%; note: 0% = vehicle wells with enzyme and 100% = no enzyme wells
# RecA splice inh: blocks M. tuberculosis RecA intein splicing. P9WHJ3. cell-free RecA intein splicing, fluorescence. inhibition, % (concentration not given with the values). actives 0.75% (n = 290,000). AID 2221; in the data active = inhibition above about 30%;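 note: 0% = vehicle wells and 100% = reference inhibitor control wells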
# DUSP3 inh: inhibitors of human VHR1 phosphatase (DUSP3) | P51452 | recombinant VHR phosphatase, pNPP absorbance | inhibition, % at 13.3 µM | actives 0.52% (n = 290,000) | AID 1654; in the data active = inhibition above about 50%
# Target sequence (P51452 whole entry, looked up): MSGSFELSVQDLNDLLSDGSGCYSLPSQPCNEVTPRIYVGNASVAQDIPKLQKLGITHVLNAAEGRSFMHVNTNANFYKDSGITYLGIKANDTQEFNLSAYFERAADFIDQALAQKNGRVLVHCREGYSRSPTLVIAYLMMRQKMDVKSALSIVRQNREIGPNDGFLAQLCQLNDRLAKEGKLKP
# SSB-PriA inh: blocks PriA binding to SSB C-terminal tail; actives 0.6% (n = 430,000); AlphaScreen SSBct-PriA binding, biotinylated peptide; AID 1272365; inhibition, % at 33 µM; in the data active = inhibition mostly above about 37%, no sharp cut-off; inactive = mostly below about 20%;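 note: plate controls were negative control peptide for no effect and reference peptide for full effect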
# Active calls of the source: *; · = no result given; ! = a repeat was not active.
SMILES,SARS 3CLpro inh,CCHF vOTU inh,RecA splice inh,DUSP3 inh,SSB-PriA inh
Cc1ccc(S(=O)(=O)N2C(=O)CCC2C(=O)N2CCCCC2)cc1 (centres undefined),3.2,-6.5,-1.4,52.0*,-6.0
Cc1cccc(S(=O)(=O)N2CN(Cc3ccco3)c3nc4ccccc4nc32)c1,-3.2,-6.5,6.3,-12.1,95.8*
COc1ccc(CN2CCN(Cc3cc4ccccc4o3)CC2CCO)cc1C (centres undefined),-2.1,-8.2,-0.7,59.1*,0.8
Cc1csc(NC(=O)Cn2nc(C)c([N+](=O)[O-])c2C)n1,2.5,-5.3,-3.7,25.9,-14.7
CN(C)C(C(=O)NC1CCCCC1)c1ccc(Cl)cc1 (centres undefined),-6.8,8.7,-0.5,-2.1,-14.5
CC(=O)N1CCC2(CC1)C(C#N)=C(N)Oc1n[nH]c(C(F)(F)F)c12,2.4,1.9,-9.5,17.9,-19.8
CCOc1ccc2nc(N=Cc3c(C)[nH]n(-c4ccc(C)cc4)c3=O)sc2c1,·,·,·,·,-4.7
Cc1nn(-c2cccc(Cl)c2)c(Cl)c1/C=N/NC(=O)c1cccs1,4.5,8.1,-5.2,53.8*,·
COc1ccc(-c2nc(S(=O)(=O)c3ccccc3)c(SC)o2)cc1,·,·,·,·,-19.0
COc1ccc(S(=O)(=O)Nc2ccc3c(c2)CC(=O)N3)cc1Cl,·,·,·,·,15.0
Nc1cc2nsnc2cc1Br,-0.4,97.3*,-1.6,52.4*,14.1
Clc1cccc(CSc2nccn2-c2ccccc2)c1,6.7,6.7,12.1,8.2,52.7*
Cc1cccc2c(=O)c(C(=O)NCCCN3CCOCC3)c[nH]c12,1.0,1.0,-0.5,52.9*,7.6
Cc1ccccc1-c1nc(C#N)c(N2CCCC(C)C2)o1 (centres undefined),·,·,·,·,65.8*
CC(=NNC(=O)c1ccc(NS(=O)(=O)c2cccs2)cc1)c1ccccn1,·,·,·,·,39.2*
CCc1nnc(NN=Cc2ccccc2Cl)n1N,·,·,·,·,-14.8
COc1cc2ccccc2cc1C(=O)N(CCN(C)C)c1nc2c(C)cccc2s1,-11.2,16.4,12.1,-11.6,41.0*!
CCOc1ccccc1NC(=O)c1ccc2c(c1)C(=O)N(CC)C2=O,-4.8,-15.8,-1.3,39.6,100.5*
CN(c1ccc(Cl)cc1)c1cc(=O)n(C)c2ccccc12,3.8,17.6,3.6,27.4,-21.9
CC1=NN(c2ccc(C(=O)O)cc2)C(=O)CC1,1.7,-7.7,-1.4,0.3,3.7
Cc1ccc2c(c1)-c1ncc(C(=O)c3cc(Br)ccc3O)cc1CO2,1.6,0.8,5.1,56.3*,·
CCN1CCCC1CNC(=O)c1cc([N+](=O)[O-])c(N(C)C)cc1OC (centres undefined),-4.3,3.0,0.9,57.0*,-5.6
CC(Cc1cccs1)NC(=O)CCCc1ccccc1 (centres undefined),·,·,·,·,-3.0
Cc1ccc(C2c3c(oc4ccc(Cl)cc4c3=O)C(=O)N2CCCN2CCOCC2)o1 (centres undefined),-6.1,·,36.0*,-11.8,·
Cc1ccc(S(=O)(=O)N(C)S(=O)(=O)c2ccc(C#N)cc2)cc1,6.3,·,0.0,52.9*,·
SMILES,SARS 3CLpro inh,CCHF vOTU inh,RecA splice inh,DUSP3 inh,SSB-PriA inh
CC(C)NC(=O)c1sc2nc3c(c(-c4cccs4)c2c1N)CN(C)CC3,-3.5,17.3,-4.0,11.9,7.1
Oc1c(Br)cc(Br)c2cccnc12,·,2.6,·,·,-8.4
COc1ccc(-c2cccc(C(=O)Nc3ccc(OC)c(OC)c3)c2)cc1,0.1,4.0,0.6,20.8,5.2
CC1CCCCN1CCCNC(=O)c1nn(C)c2c1CS(=O)(=O)c1ccccc1-2 (centres undefined),6.0,0.9,-0.3,59.1*,-6.3
O=C(NCc1ccccc1OC(F)(F)F)c1cc(OCc2ccccc2)no1,·,·,·,·,-16.0
CC1CN(c2oc(Cc3cccc4ccccc34)nc2C#N)CC(C)O1 (centres undefined),-1.7,1.4,0.0,23.4,51.6*
O=C(/C=C/c1ccccc1Cl)N(Cc1ccccn1)c1nc2ccccc2s1,·,·,·,·,6.0
CCN(CCNC(=O)C1CCN(Cc2nc(-c3ccc(Cl)cc3)oc2C)CC1)c1ccccc1,-5.8,-2.6,3.9,-7.7,46.5*
Cn1cnc(S(=O)(=O)NCCNC(=O)c2ccccc2Br)c1,·,·,·,·,-9.0
Cc1ccccc1N1CCN(Cc2c[nH]c3ccccc23)CC1,-2.8,-7.9,8.2,4.2,-3.8
CCOc1ccc(S(=O)(=O)N2CCC(N3CCC[C@@H]3CO)CC2)cc1F,·,·,·,·,-6.0
Cc1cc(C)c2sc(N(CCCN(C)C)C(=O)c3ccc(S(=O)(=O)N(C)C4CCCCC4)cc3)nc2c1,·,14.6,15.3,·,40.0*!
O=[N+]([O-])c1ccccc1/C=N/N1CCN(Cc2ccccc2)CC1,-0.6,-2.2,1.2,58.3*,·
Cn1c(=O)c2cc(C(=O)N3CCN(c4ccccc4F)CC3)sc2n(C)c1=O,·,·,·,·,4.0
O=C(NCCN1CCOCC1)C(=O)Nc1ccc(F)c(Cl)c1,·,·,·,·,-16.0
CCN(CC)CCNc1ccc(C)c2sc3ccc(O)cc3c(=O)c12,·,-10.3,·,·,68.5*
